EBV gp42 block = inhibitors of Epstein-Barr virus glycoprotein 42 | Q1HVG2 | Fluorescence polarization binding assay, mP read-out | inhibition, % (tested at 21.74 µM) | actives 0.42% (n = 220,000); in the data active = inhibition above about 50%
Target sequence (Q1HVG2 whole entry, looked up): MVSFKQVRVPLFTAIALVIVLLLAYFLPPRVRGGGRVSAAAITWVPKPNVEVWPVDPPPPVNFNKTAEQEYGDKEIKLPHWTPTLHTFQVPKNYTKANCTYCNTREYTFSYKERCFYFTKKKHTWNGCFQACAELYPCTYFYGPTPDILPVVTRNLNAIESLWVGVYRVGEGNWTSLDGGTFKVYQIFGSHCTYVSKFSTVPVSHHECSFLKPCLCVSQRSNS
GLD-1 RNA inh = GLD-1-TGE RNA interaction inhibition (C. elegans). Q17339. actives 0.44% (n = 320,000). purified GLD-1 + fluorescein TGE RNA, fluorescence polarization. inhibition, % at 5.96 µM;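 active = percent inhibition above a per-plate cutoff, the plate mean of test compounds plus 3 SD, cut at about 30% in these data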;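 note: 0% = DMSO wells with GLD-1 and probe and 100% = wells lacking GLD-1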
MEX-5 binding = C. elegans MEX-5 TCR-2 RNA binding activity; Q9XUB2; MEX-5/FITC-TCR2 RNA binding, fluorescence polarization; active compounds read low; activity score (negative = inhibition of binding), % at 10 µM; actives 0.38% (n = 300,000); AID 1832;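 active = inhibition past about -25% in most replicates, and total fluorescence under double the plate's negative control median, limit read from the data; inconclusive = replicates evenly split on the limit, or fluorescence at least double controls; inactive = too little inhibition in most replicates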;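 note: 0% = DMSO and -100% = 5 µM competing unlabeled TCR2 RNA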
eLon inh = inhibits E. coli Lon protease; purified E. coli Lon protease, fluorescence polarization; inhibition, % at 7.94 µM; actives 0.42% (n = 360,000); P0A9M0; in the data active = inhibition above about 13%, passing the limit was not always enough;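 note: 0% = enzyme with probe and DMSO and 100% = no enzyme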
BCLXL inh = inhibitors of human Bcl-xL; Q07817; actives 0.7% (n = 320,000); inhibition, % at 10.9 µM; GST-Bcl-xL / FITC-Bim BH3 peptide fluorescence polarization;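 active = inhibition above the mean of all tested compounds plus 3 SD, cutoff set per campaign, cut at about 30% in these data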;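 note: 0% = DMSO wells and 100% = unlabeled Bim-BH3 peptide competitor; inhibitors lower millipolarization by displacing the labeled peptide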
Target sequence (Q07817 whole entry, looked up): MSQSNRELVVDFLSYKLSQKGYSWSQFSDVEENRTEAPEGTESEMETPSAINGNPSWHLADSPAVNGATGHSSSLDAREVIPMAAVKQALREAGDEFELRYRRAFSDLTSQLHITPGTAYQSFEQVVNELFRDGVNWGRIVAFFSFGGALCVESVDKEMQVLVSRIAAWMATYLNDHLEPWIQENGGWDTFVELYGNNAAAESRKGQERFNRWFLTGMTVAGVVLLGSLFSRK
E coli Lon conf = confirmation of E. coli Lon protease inhibitors; inhibition, % at 7.94 µM; shares compounds with eLon inh; AID 602230; actives 31% (n = 1,400); purified E. coli Lon, fluorescence polarization; in the data active = inhibition above about 16%;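 note: 0% = enzyme with probe and DMSO and 100% = no enzyme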
An asterisk follows results filed as active; ? = inconclusive; / = no result given; + = active, no number. A selection: hits, their analogues and other compounds. The true share with any hit is near 1.3%.

SMILES	EBV gp42 block	GLD-1 RNA inh	MEX-5 binding	eLon inh	BCLXL inh	E coli Lon conf
CCCCC1=CC2=C(c3ccco3)C(=O)C(C)(OC(=O)c3ccc(OC)cc3)C(=O)C2=CN1Cc1ccc(OC)cc1 (stereo unspecified)	12	/	-5	/	/	/
CCOC(=O)c1c(C(C)(C)C)oc2ccc(O)cc12	7	9	/	20*	2	2
Cc1cc[n+](-c2[nH]c(=O)sc2/C=N/NC([S-])=Nc2ccccc2)cc1C	64*	131*	-6	95*	129*	33*
CSc1ncccc1C(=O)NC1CCN(Cc2ccccc2)CC1	/	2	0	7	1	/
CCOC(=O)c1nc(Nc2ccc(N3CCC(C)CC3)cc2)c2ccccc2n1	-9	-2	0	-5	4	/
CC(C)Sc1nc2c(cnn2-c2ccc(Cl)cc2)c(=O)[nH]1	/	-2	-4	6	7	/
COc1ccc(-c2c(C(F)(F)F)nn(C)c2NC(=O)CSCC(=O)O)cc1	-7	-1	0	0	1	/
Clc1ccc2nc(-c3ccccc3)c(Cc3ccsc3)n2c1	/	/	/	18*	/	12
CCn1c2ccc(OC)cc2c2nc3ccccc3nc21	-16	-1	?	/	29	/
Nc1cc2c3c(cccc3c1)C(=O)N(CCN1CCCC1)C2=O	95*	36*	-28*	94*	125*	82*
CCOc1ccccc1NC(=O)Nc1ccc(OC)nc1	/	/	?	22*	/	16*
Cc1n[nH]c2c([N+](=O)[O-])c(=O)[nH]c(=O)n12	/	/	/	-9	/	/
CCCc1nc2ccc(Cl)cn2c1Cc1ccsc1	/	/	/	25*	/	6
Cc1csc(NC(=O)CN(C)S(=O)(=O)c2cccc3cccnc23)n1	7	-3	-2	-5	6	/
Cc1ccc(N2C(=O)c3cccc4c(C(=O)O)ccc(c34)C2=O)cc1	-20	0	3	/	2	/
CC1CC(Nc2cccc(O)c2)=CC(=O)O1 (stereo unspecified)	-31	4	-3	-11	7	/
Cc1ccccc1C1C(C#N)=C2N=C(N)c3ccccc3N2C2=C1C(=O)CCC2 (stereo unspecified)	4	7	-1	-8	3	/
O=S(=O)(c1ccccc1)N1CCN(Cc2ccccc2)c2ccccc21	/	/	/	34*	/	-1
O=C1c2cccc3cc([N+](=O)[O-])cc(c23)C(=O)N1CCN1CCCC1	4	/	-7	87*	/	47*
Cc1ccc(/C=C/C(=O)NCCCN2CCN(CCCNC(=O)/C=C/c3ccc(C)o3)CC2)o1	0	-2	1	27*	6	-3
Cc1cc(C)c(NC(=O)CNC(=O)COC(=O)CN2C(=O)NC3(CCCC3)C2=O)c(C)c1	/	-2	-1	-8	3	/
O=C1C(Br)=Cc2cccc3cccc1c23	116*	83*	-10	68*	116*	57*
NC(=O)CC(NC(=O)Cc1cccc2ccccc12)c1ccc(N2CCN(c3ccccn3)CC2)c([N+](=O)[O-])c1 (stereo unspecified)	/	2	-4	-7	3	/
O=C(CC1SC2=NCCN2C1=O)Nc1ccc(Cl)cc1 (stereo unspecified)	-14	6	2	-6	3	/
COC(=O)c1sccc1N/N=C/c1cccc(Oc2ccccc2)c1	0	14	1	-8	12	/
SMILES	EBV gp42 block	GLD-1 RNA inh	MEX-5 binding	eLon inh	BCLXL inh	E coli Lon conf
CCC(NC(=O)Nc1ccc(O)cc1)(C(F)(F)F)C(F)(F)F	-15	11	/	16*	10	11
Oc1ccc(Nc2nc(-c3ccccc3F)nc3ccccc23)cc1	/	4	0	17*	2	8
CC(=O)Nc1ccc(S(=O)(=O)N2CCN(CC(=O)N3CCOCC3)CC2)cc1	-6	-1	2	18	4	/
Cc1cc(C)n2nc(SCc3cc(=O)oc4ccc5ccccc5c34)nc2n1	8	13	4	14*	20	-12
CCN(CC)S(=O)(=O)c1cccc(C(=O)OCC(=O)c2ccc3c(c2)OCCO3)c1	-22	4	2	3	0	/
CCOc1cc(-c2ccc(N)c(OCC)c2)ccc1N	145*	127*	/	52*	148*	98*
Cc1ccc(-c2nnn(CC(=O)N(CC3CCCO3)C(C(=O)NC3CCCCC3)c3ccc(F)cc3)n2)o1 (stereo unspecified)	-28	3	-4	-6	0	/
COc1ccccc1-c1ccc2c(c1)C(C)(Cc1ccc(F)c(Cl)c1)C(=O)N2 (stereo unspecified)	/	/	/	16*	/	-8
Cc1c2ccccc2nc2c(F)c(N(C)C)c(F)c(F)c12	197*	99*	-5	117*	114*	+
CCOc1ccc(C2C3=C(CCCC3=O)Nc3ccc4ncccc4c32)cc1 (stereo unspecified)	4	7	1	3	1	/
O=[N+]([O-])c1cccc(/C=N/N=C\c2ccccc2)c1	/	/	0	-3	/	/
CCn1c2ccccc2c2cc(NS(=O)(=O)c3ccccc3C)ccc21	-11	3	0	14*	8	-4
CCN(C(=O)Cn1nc(C)c([N+](=O)[O-])c1C)C1CCS(=O)(=O)C1 (stereo unspecified)	/	3	-2	-7	-3	/
COC(=O)CCC(=O)OC1(C)C(=O)C2=CN(c3ccc(OC)cc3)C(c3ccc(OC)cc3)=CC2=C(Br)C1=O (stereo unspecified)	/	13	-6	-4	19	/
Cc1ccc(S(=O)(=O)Nc2nc3ccccc3nc2N2CCOCC2)cc1	/	-2	/	-1	/	/
CC(Sc1ccc(S(=O)(=O)N(C)C)cn1)C(=O)NC1CCCC1 (stereo unspecified)	/	6	/	25*	5	-34
O=C(NCCc1ccccc1)C1CCN(S(=O)(=O)N2CCCCCC2)CC1	-12	2	-1	35*	3	19*
COc1ccc(CNC(=O)CN(Cc2ccc(F)cc2)C(=O)c2csnn2)cc1	12	8	0	1	6	/
CC(C)C(=O)NNS(=O)(=O)c1ccccc1[N+](=O)[O-]	-8	1	1	15*	4	3
COc1ccc(C2(c3ccc(OC(C)=O)cc3OC(C)=O)CC(c3ccccc3)NC(=S)N2)cc1 (stereo unspecified)	5	-6	0	21*	-1	12
O=c1[nH]nc(-c2ccc(F)cc2)cc1Cc1ccccc1	-5	9	-2	32*	3	1
F[B-](F)(F)c1cc2ccccc2s1	/	/	/	31*	/	44*
Cc1ccc(CN2CCNC(=O)C2CC(=O)N(C)CCc2ccccc2)cc1 (stereo unspecified)	-5	12	0	23*	5	-8
CN(C)S(=O)(=O)c1ccc(Cl)c(C(=O)NNC(=O)Cc2nc3ccccc3n2C)c1	/	13	/	+	2	3
CSc1ccccc1NC(=O)c1c(C)noc1C	-5	-1	-1	-5	-3	/
NC(=O)C[n+]1cccc2ccccc21	46	16	-36*	57*	185*	40*
O=c1[nH]cnc2c1C(c1ccccc1)c1c(nc[nH]c1=O)O2	/	/	-1	-4	/	/

High-throughput results: PubChem, several laboratories
